# Target: DNAJA2
# Test: pooled miR-30 sensor sort-seq; sequence = guide strand
# Conditions: shRNA
# Note: reference of the scale not given here.
row,Sequence,sensor-assay potency score (higher = more potent)
1,TAGAGCTTCAACAAGTCCTATT,-0.658
2,TAGTTCAGAAAGCTTGTCTGGG,0.299
3,TACCTCATGTTCTTTCTCCTGT,0.929
4,TATTTCACCACAATCTGACGTC,0.583
5,AATTATGTTAGGAACTTCCGGT,-0.0625
6,TTTCTTTAAATTTGTCTCCTGC,0.759
7,TTCTTCAGCTCGTTCTCGCTGG,-0.323
8,TTGATAGTACTTCATATGCAAA,-1.43
9,TTCAAGAATCTTGACTTCTTTA,-0.418
10,TATTCCTTGGCTAACTTTCTGT,-0.171
11,TTTCATGCCTTTGTCTACGTGG,-0.148
12,TCGAGTGCTATCAAATTCCTGA,0.237

# Target: DNAJB11
# Test: as above
# Conditions: shRNA
row,Sequence,sensor-assay potency score (higher = more potent)
1,TTCGTCGCAGACCACCTCCTGG,-1.23
2,TCTTATAGAAATCTCGTCCGGC,0.334
3,TTCGGAACCGTAAATCTCCAGG,-0.565
4,TTTGTTTCTAACTACTTCCACA,-0.721
5,TTTGTGTACAAATCATCTCCTC,-0.115
6,TATTTCTGTCTTGCTGACGAGG,-1.05
7,TATACCTTCTGCACTGACCCTT,0.681
8,TCTATTTCTACTTCCAGCGTTC,-0.287
9,TCTTCCATAGCTTCGCTCCTGG,-0.0366
10,TTCTTCACCATAAGTATCGTAC,-0.183
11,TTCACCATAAGTATCGTACTGT,0.409
12,TTGTGTACAAATCATCTCCTCT,-0.302
